In PubChem BioAssay AID463173 (ICCB-Longwood Screening Facility, Harvard Medical School, 2010):
The campaign covered roughly 52,000 compounds. About 4,300 (8.3%) were called active. Many of the other results were omitted from the sample, so actives are more common in it than they were. A number with no mark means an inactive call. Cut-off read from the data, not from the text of the source: active = survival mostly below about 52% (no sharp cut-off); inactive = mostly above about 56%.

The compounds below were run on DeltatarO mutant (assay: growth inhibition of S. aureus wild type versus tarO mutant, primary screen, teichoic acid synthesis inhibitors, RN4220, OD600 (AID 463173)). Settings: OD600, 18 h, active compounds read low, screened at 18.75 µg/mL (by protocol).
Compound `COc1ccc2oc(=O)c(-c3nc(-c4ccc(C)c(C)c4)cs3)cc2c1` has a survival of 91%. Work on `COc1cccc(-n2c(=O)c3c(C)c(C(=O)N(C)C)sc3n(Cc3ccc(F)cc3Cl)c2=O)c1` yielded a survival of 92%. For `Cc1ccc(CNC(=O)c2cc3c(=O)n(Cc4ccco4)ccc3nc2C)cc1`, the survival was 87%. `COc1ccc(NC(=O)N2CCN3CCCCC3C2)cc1OC` (stereo not drawn) showed a survival of 99%. With `Cc1ccc(Cl)cc1NC(=O)c1oc2ccc(S(=O)(=O)N3CCCCCC3)cc2c1C` the survival was 93%. In the case of `COc1ccc(C2NC(=O)NC(C)=C2C(=O)Nc2ccccc2)cc1OC` (stereo not drawn), the survival is reported as 116%. With `CCc1ccccc1NC(=O)CN(c1cccc(C)c1C)S(C)(=O)=O` the survival was 54% (active). With `CCCn1c(SCc2nc(-c3ccccc3OCC)no2)nnc1-c1ccc(Cl)cc1` the survival was 43% (active). `O=C(CSc1nnnn1C1CCCC1)c1ccc2c(c1)OCCO2` was tested, and the survival was 70% (active). In the case of `Cc1ccc(C(C)C)cc1S(=O)(=O)Nc1ccccn1`, the survival is reported as 101%. Work on `Cc1ccc(Nc2nc3ccccc3nc2-n2nc(C)cc2C)c(Cl)c1` yielded a survival of 70%. `O=C(Nc1cc(-c2nc3cc(Cl)ccc3o2)ccc1Cl)c1cccs1` gave a survival of 59%. `Cc1ccc(NC(=O)N(Cc2c[nH]c3ccccc23)C2CCCCCC2)cc1C` gave a survival of 56%. For `CCN(C(=O)c1ccc(C(=O)N(CC)c2ccccc2C)cc1)c1ccccc1C`, the survival was 68%. `COc1ccc(NC(=O)CNC(=O)Cn2c(C)cc3ccccc3c2=O)c(OC)c1` was tested, and the survival was 62%. For `Cc1cccc(NC(=O)Cn2nnc(C(=O)Nc3ccccc3Br)c2N)c1C`, the survival was 8% (active). With `Cn1c(C(=O)N2CCc3ccccc32)cc2sccc21` the survival was 91%. Work on `COc1ccccc1N1CCN(S(=O)(=O)CCNC(=O)c2cc(=O)c3ccccc3o2)CC1` yielded a survival of 87%. In the case of `Cc1ccc(C)c(CN2C(=O)c3ccccc3Sc3ccc(C(=O)NCc4ccco4)cc32)c1`, the survival is reported as 17% (active). With `Cc1ccc(C2=NN(CC(=O)NCCCN(CC(C)C)CC(C)C)C(=O)CC2)cc1` the survival was 83%. Compound `CC(C)OC(=O)CSc1nnc(-c2ccccc2)n1Cc1ccco1` has a survival of 87%. With `CC(C)(C)OC(=O)N1CCC(c2c(C(=O)N3CCN(c4ncccn4)CC3)cnn2-c2ccc(F)cc2)CC1` the survival was 17% (active). `c1ccc(Nc2nc(-c3ccncc3)cs2)cc1` gave a survival of 100%. `O=C(Nc1ccc(N2CCN(C(=O)c3ccco3)CC2)cc1)c1ccccc1` gave a survival of 93%. In the case of `Cc1nc2ccn(Cc3ccccc3)c(=O)c2cc1C(=O)N1CCN(c2ccc(F)cc2)CC1`, the survival is reported as 95%. Compound `Nc1nc2nc(-c3ccccc3)cc(=O)n2[nH]1` has a survival of 84%. For `Cc1ccc2onc(CC(=O)N3CCN(c4ccc(Cl)cc4)CC3)c2c1`, the survival was 30% (active). With `O=c1n(Cc2ccc(F)cc2Cl)c2ccccc2c2nc(-c3ccccc3)nn12` the survival was 125%. Work on `Cc1cc(-c2ccc(C)c(S(=O)(=O)NCc3cccs3)c2)on1` yielded a survival of 72%. Compound `Cc1nn2c(=O)cc(COC(=O)c3cccs3)nc2s1` has a survival of 89%. `COc1ccc(NC(=O)C(=O)NCC(c2cccnc2)N2CCc3ccccc32)cc1OC` (stereo not drawn) gave a survival of 61%. `CC(C)OC(=O)CSc1nnc(-c2ccc(O)cc2)o1` showed a survival of 72%. `CCCN(Cc1cc2cc(C)ccc2[nH]c1=O)C(=O)c1cccc(Cl)c1` was tested, and the survival was 73%. `CCOC(=O)c1c(-c2ccccc2)csc1NC(=O)c1nc(S(=O)(=O)CC)ncc1Cl` was tested, and the survival was 11% (active). With `CCCN(CCC)CCCNC(=O)c1sc2nc3n(c(=O)c2c1C)CCC3` the survival was 79%. With `CCOC(=O)C1=C(CN(CC)Cc2ccccc2)NC(=O)NC1c1ccc(OC)cc1` (stereo not drawn) the survival was 65%. With `Cc1ccc(C2c3cccn3CCN2S(=O)(=O)c2ccc([N+](=O)[O-])cc2)cc1` (stereo not drawn) the survival was 99%. For `CCOc1ccc(-n2c(SCC(=O)N3CCCCC3)nc3c([nH]c4ccccc43)c2=O)cc1`, the survival was 107%. For `COc1ccc(NC(=O)CSc2nnc3scc(-c4ccc(Cl)cc4)n23)cc1`, the survival was 95%. `Nc1nn(-c2ccccc2)nc1C(=O)OCc1c(F)cccc1Cl` was tested, and the survival was 28% (active). With `Cc1ccc(NC(=O)CN2C(=O)CCSc3ccc(S(=O)(=O)N4CCCC4)cc32)cc1` the survival was 86%. `CCN(c1ccc(OC)cc1)S(=O)(=O)c1nnc(NC(=O)COc2ccc(F)cc2)s1` gave a survival of 70%. In the case of `Cc1ccc(NC(=O)Cn2ccn(Cc3ccc(Cl)cc3)c(=O)c2=O)cc1C`, the survival is reported as 111%. `CC(C)COC(=O)Nc1ccc2c(c1)OCO2` gave a survival of 62%. For `COC(=O)c1ccc(Cn2c(SCC(=O)NCc3ccccc3)nc3ccccc32)cc1`, the survival was 102%. `COC(=O)C1C(=O)C2=C(CC1C)Nc1ccccc1NC2c1ccc(N(C)C)cc1` (stereo not drawn) showed a survival of 79%. Work on `COc1ccc(-c2nc(Cn3c(SCc4ccc(C)cc4)nc4cccnc43)c(C)o2)cc1OC` yielded a survival of 113%. `CCCOc1ccc(CNC(=O)Cn2c(=O)oc3ccccc32)cc1` gave a survival of 80%. Compound `Cc1ccc(-n2ncc3c(Nc4cccc(C)c4C)ncnc32)cc1` has a survival of 94%. `CCCCN(C)C(=O)CN1C(=O)CCn2nc(-c3cn(C)c4ccccc34)cc21` was tested, and the survival was 117%. `Cc1ccc(NS(=O)(=O)c2c(C)nc3sc(C)cn3c2=O)c(C)c1` was tested, and the survival was 83%. `CCC(C)c1ccc(OCC(=O)Nc2cccc3ccc(C)nc23)cc1` (stereo not drawn) was tested, and the survival was -3% (active). `CC(C)c1ccc(NC(=O)c2ccc3c(c2)CCN3S(=O)(=O)c2ccccc2)cc1` was tested, and the survival was 44% (active). In the case of `Cc1cc(C)c2[nH]c(=O)c(C(c3nnnn3C(C)(C)C)N(CCc3ccc(F)cc3)Cc3ccco3)cc2c1` (stereo not drawn), the survival is reported as 87%. With `CCOC(=O)c1c(NC(=O)c2cc(C)on2)sc(C)c1C` the survival was 47% (active). `CC(C)Oc1ccc(NC(=O)C2COc3ccccc3O2)cc1` (stereo not drawn) was tested, and the survival was 103%. `CCC1CCCCN1C(=O)Cn1c(=O)n(CCCCCC(=O)NCc2ccc(F)cc2)c(=O)c2sccc21` (stereo not drawn) gave a survival of 170%. In the case of `CCOC(=O)c1cc2c(=O)n3ccccc3nc2n(Cc2ccco2)c1=NC(=O)c1ccccc1Br`, the survival is reported as 71%. `COc1ccccc1CNC(=O)CSCc1nc(-c2ccc(OC)c(OC)c2)oc1C` gave a survival of 71%. With `Cc1ccccc1C1C(C#N)=C(N)NC(S)=C1C#N` (stereo not drawn) the survival was 93%. Compound `COc1ccc(OC)c(CNC(=O)c2ccc(Sc3ccc(Cl)cc3)c(NC(C)=O)c2)c1` has a survival of 83%. `CCOCCCNC(=O)c1c[nH]c2ccc(S(=O)(=O)N(C)c3ccc(Cl)cc3F)cc2c1=O` gave a survival of 124%. Work on `Cc1ccccc1NS(=O)(=O)c1ccc(Br)s1` yielded a survival of 109%. For `CCN(c1ccccc1)S(=O)(=O)c1ccc(NC(=O)c2nc(SC(C)C)ncc2Cl)cc1`, the survival was 44% (active). Compound `Cc1c(C(=O)OC(C)C)sc(NC(=O)C2c3ccccc3Oc3ccccc32)c1C(=O)OC(C)C` has a survival of 80%. `CCn1ccc2c(OCC(=O)Nc3ccc(OC)cc3OC)cccc2c1=O` was tested, and the survival was 20% (active). In the case of `CCC1CCCCN1C(=O)CSc1nc(-c2ccc(OC)cc2)cc(C(F)(F)F)n1` (stereo not drawn), the survival is reported as 1% (active). In the case of `COc1cc(NC(=O)Cn2nc(Cc3cccnc3)c3ccccc3c2=O)cc(OC)c1OC`, the survival is reported as 71%.
